High-throughput results: PubChem BioAssay, Broad Institute
This excerpt belongs to a sample that is enriched for hits.
Tgondii IFNg = T. gondii growth inhibition under IFN-gamma; Toxoplasma gondii growth in IFN-gamma-treated host cells; hits give low values; activity change, negative = inhibition, % (concentration not given with the values); hit rate 3.8% among 69,000; AID 1259416; in the data active = activity change below about -70%, passing the limit was not always enough;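 note: host cells are HeLa cells infected with Toxoplasma gondii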
Numbers stand for hits; 0 = inactive; ! = not confirmed by another sample.

SMILES	Tgondii IFNg
COCc1nnc2n1N=C(c1ccccc1)CS2	0
CCOC(=O)[C@H](C)NC(=O)C1(c2ccccc2F)CC1	0
COc1ccc(NC(=O)N(C)C[C@@H]2OCc3cnnn3CCCC(=O)N([C@H](C)CO)C[C@@H]2C)c(OC)c1	0
Cc1ccc(S(=O)(=O)Nc2ccc3c(c2)C(=O)N([C@@H](C)CO)C[C@H](C)[C@H](CN(C)S(=O)(=O)c2cccs2)OCCCC[C@H](C)O3)cc1	-107
CC(C)CNC(=O)c1cc2c(s1)CCN2C(=O)C1CC1	0
COc1ccc(S(=O)(=O)N(Cc2nc(-c3cccc(C)c3)oc2C)c2ccccc2OC)cc1	0
COc1ccc(NC(=O)c2nnn(Cc3nc(-c4ccccc4)oc3C)c2C)cc1	-94
Cc1oc(C2CCN(C(=O)Cc3c(F)cccc3Cl)CC2)nc1C(=O)N1CCCC1	-73
Cc1cc(C(=O)NCCN2CCOCC2)nn1-c1c(Cl)cc(Cl)cc1Cl	0
CSc1cccc(NC(=S)N2CCCCC2CCN2CCOCC2)c1 (stereo unspecified)	0
COc1ccccc1-c1nc(Cn2c(=O)c3cccnc3n(-c3ccccc3OC)c2=O)c(C)o1	0
CCCCn1c(=O)c2c(nc3n2CCCN3CCc2ccccc2)n(C)c1=O	-97
CO[C@@H]1CO[C@@]2(CCCN(C(=O)c3cccc(C)n3)C2)C1	0
CN(C)CCCNC(=O)c1ccc2ccc(N3CCN(Cc4cccnc4)CC3)n2c1	-87
O=C1N(Cc2ccccn2)C(=O)C2(CCN(Cc3ccc(F)cc3F)CC2)N1CCc1ccccc1	0
CC(C)c1nccc(CN2CCN(Cc3ccc(Cl)cc3)CC2)n1	0
O=C(O)C1CN(Cc2ccc(Cl)cc2)C1	0
Cc1ccc(CNC(=O)c2ccc(-c3nc(CN4CCc5ccccc54)c(C)o3)cc2)cc1	0
COc1ccccc1-c1cc(NC(=O)c2cccc(Cn3ccnc3C)c2)n(C)n1	0
O=C(NCCc1c[nH]c2ccc(Cl)cc12)c1cccs1	0
Cc1cccc(NC(=O)C(=O)NCCc2csc(-c3ccc(F)cc3)n2)c1	0
CC1=C(C(=O)NCc2ccccc2Br)C2(CCN(S(C)(=O)=O)CC2)OC1=O	0
Cn1cc(C(=O)N2C[C@H]3CN(Cc4cccc(F)c4)C(=O)[C@@H]3C2)cn1	0
Cn1cnnc1-c1cccc(NS(=O)(=O)c2ccc3[nH]c(=O)sc3c2)c1	0
COc1cc(Nc2nc(-c3nnc(-c4cccc(C)c4)o3)nc3ccccc23)cc(OC)c1	-130
SMILES	Tgondii IFNg
COc1ccc(C2NC(=S)NC3=C2CCc2ccccc23)cc1 (stereo unspecified)	0
COCCN(Cc1ccc2c(c1)CCCN2C)S(=O)(=O)c1ccc2[nH]c(=O)ccc2c1	0
CCOc1ccc(-c2nc(CN3CCN(C(=O)Nc4cccc(C)c4C)CC3)c(C)o2)cc1	0
Cn1nc(C(=O)Nc2ccc(N3CCCCC3)c(C(F)(F)F)c2)ccc1=O	0
COc1cccc(CNC(=O)N2CCC3(CC2)Nc2cc(C)ccc2-n2cccc23)c1	0
CCOC(=O)c1nc(N2CCN(c3cc(C)ccc3C)CC2)c2ccccc2n1	0
Cc1ccc(CN2CCC3(CC2)CN(C)Cc2ccccc23)o1	0
COc1ccc(C(=O)N2c3cc4c(cc3C(C)=CC2(C)C)OCO4)cc1	0
O=C(CSc1nc2ccccc2o1)c1ccc2c(c1)OCCO2	0
CN1CCN(Cc2ccccc2Oc2ncccc2C(F)(F)F)CC1	0
CC(C)C(c1nnnn1Cc1ccccc1)N(Cc1cccnc1)Cc1ccccc1Cl (stereo unspecified)	0
Cc1[nH]c(/C=C2\C(=O)Nc3ccc(S(=O)(=O)N(C)c4cccc(Cl)c4)cc32)c(C)c1C(=O)N1CCN(C)CC1	0
Cc1cc(=O)n(CC(=O)NCCN2C(=O)CSC2=O)c2ccccc12	0
Cc1ccc2nc(NC(=O)CN3C(=O)CCc4cc(S(=O)(=O)N5CCCC5)ccc43)sc2c1	0
Cc1cc(C2CCCCC2)n(O)c(=O)c1	-82!
COC(=O)c1ccc(C(=O)N2C[C@@H]3CCC4(NC(=O)c5cccnc5N4)[C@@H]3C2)cc1 (stereo partly specified)	0
CC(C)(O)C#Cc1cccc(C(=O)NCc2csc(N)n2)c1	0
O=C(NCCc1csc(-c2ccc(F)cc2)n1)c1ccccc1	-80.5
COc1ccc(S(=O)(=O)N2CCC3(CC2)Nc2ccccc2-n2cccc23)cc1Cl	0
COc1ccc(-c2nc(Cn3nnc(-c4nc(-c5ccccn5)no4)c3C)c(C)o2)cc1	0
C[C@H]1CN([C@@H](C)CO)S(=O)(=O)c2ccc(C#CC(C)(C)O)cc2O[C@@H]1CN(C)Cc1ccc(F)cc1	0
CN(C)c1ccc(-c2cc(-c3ccccc3)nc(-c3cc(Cl)ccc3O)c2)cc1	0
Cc1cc(C(=O)N2CCC3(CC2)CC(Oc2cccnc2)CO3)c(C)o1 (stereo unspecified)	0
c1ccc(C(c2ccccc2)c2nc(CSc3nnnn3-c3ccccc3)no2)cc1	0
Cc1oc(-c2ccccc2)nc1Cn1nnc(C(=O)Nc2cccc(Cl)c2)c1C	0
SMILES	Tgondii IFNg
Cc1ccc(CCNc2nc(-c3nnc(-c4ccccc4)o3)nc3ccccc23)cc1	0
Cc1nc(CN2CCOCC3(CN(CCO)CCO3)C2)cs1 (stereo unspecified)	0
CCOc1ccc(N(Cc2nc(-c3ccc(OC)cc3)oc2C)S(=O)(=O)c2ccccc2)cc1	0
CCN1C(=O)C(c2ccccc2)CC12CCN(CCO)CC2 (stereo unspecified)	0
COc1cccc(-c2nc3c(s2)CN(S(=O)(=O)c2ccc(C)cc2)CC3)c1	0
CCCCCCCCCCOC1CCS(=O)(=O)C1 (stereo unspecified)	-84.3
Cc1ccsc1C(=O)N1CCCn2nnc(COCC3CC3)c2C1	0
CCCCc1nnc(NC(=O)C2CC(=O)N(CCc3c[nH]c4ccc(C)cc34)C2)s1 (stereo unspecified)	0
C=C1CC[C@H](O)C/C1=C/C=C1\CCC[C@]2(C)[C@@H]([C@H](C)CCCC(C)C)CC[C@@H]12	-75
CCCSCCCNc1nc(-c2nnc(-c3ccccc3)o2)nc2ccccc12	-92.0
CCOc1ccc(NS(=O)(=O)c2ccc(NC(=O)c3cccs3)cc2)cc1	0
Cc1cnc(NCCCN2CCCC2)nc1N(C)C	0
COc1ccc(NC(=O)N2CCc3nc(-c4ccc(C)cc4)sc3C2)c(OC)c1	0
CN(C)C(=O)c1ccc2c(c1)N(C)C(CC(=O)NCCc1ncnn1C)CO2 (stereo unspecified)	0
C#C[C@]1(OC(C)=O)CC[C@H]2[C@@H]3CCC4=C[C@@H](OC(C)=O)CC[C@@H]4[C@H]3CC[C@@]21C	0
C=CCN1C[C@H]2CN(Cc3ccccn3)CCC[C@@]2(C(=O)OCC)C1	0
O=C(CSc1nnc(CNc2ccc(F)cc2)o1)N1CCc2ccccc2C1	-81
Cc1cccc(OCCCN(C)C(=O)CN)c1C	0
C#C[C@]1(O)CCC2C3CCC4=C(CCC(=O)C4)C3CC[C@@]21C (stereo partly specified)	-80.0
Cc1nn(C(=O)c2ccc(Cl)cc2)c(C)c1Cl	0
c1cc(-c2ccc(-c3ncnc4ccsc34)cc2)[nH]n1	-82
O=C(Cn1ncc2c(N3CCCCCC3)ncnc21)NCc1ccccc1Cl	0
O=C(c1ccc2[nH]c3c(c2c1)CCCC3)N1Cc2cnn(CCO)c2C1	0
COc1ccc(-c2nnc(-c3nc(NCc4ccc(OC)cc4OC)c4ccccc4n3)o2)cc1	0
COc1ccc2c(c1)C(C)=CC(C)(C)N2S(=O)(=O)c1ccc(Cl)cc1	-93
Cc1cc(C)n2nc(C(=O)N3CCCC4(C3)C(=O)Nc3ccccc34)cc2n1 (stereo unspecified)	0
COc1ccc(OC)c(CNc2nc(-c3nnc(-c4ccc(C)cc4)o3)nc3ccccc23)c1	0
CCN1c2cc(C)ccc2-n2cccc2C12CCN(S(=O)(=O)c1ccc(C(C)C)cc1)CC2	0
COc1cccc(-c2ccc3c(c2)O[C@H](CN(C)Cc2cccnc2)[C@@H](C)CN([C@@H](C)CO)S3(=O)=O)c1	0
Cc1nc2ncccn2c1C(=O)N1CCCC2(C1)C(=O)Nc1ccccc12 (stereo unspecified)	-82
